Source: PubChem BioAssay (NCATS)
Records with an inconclusive call do not appear. A call without a number means that no potency is given here. Active and inactive are the calls of the source. Calls come from the whole dose curve; as a rule, active = well fitted inhibition curve with a large enough effect; inconclusive = small, poorly fitted or top-dose-only effect; inactive = flat fitted curve, though single readings scatter.

test system: CP203; assay: qHTS profiling for inhibitors of Plasmodium falciparum proliferation (AID 504749); note: nearly all actives have a fitted effect of over 60% in size; settings: P. falciparum in erythrocytes, SYBR Green DNA, 72 h; series mostly up to 28.7 µM
Description: NIH National Institute of Allergy and Infectious Diseases [NIAID] NIH Chemical Genomics Center [NCGC] MLPCN Grant: None Assay Provider: Xinzhuan Su, NIAID NCGC Assay Overview: Plasmodium falciparum is a virulent malarial parasite that kills 1-2 million people worldwide each year. Transmitted by mosquitoes, the sporozoite form of the parasite enters the blood stream to infect hepatocytes, where they become merozoites that infect red blood cells (erythrocytes). Within erythrocytes, merozoites begin a […] cycle of growth and division, after which the parasite is released to infect new red blood cells. Gametocytes, which form within erythrocytes as well, circulate in the bloodstream and are ingested by the mosquito, thereby completing the life cycle. To profile malarial isolates for differential chemical responses and to identify inhibitors of malarial growth, an assay that measures P. falciparum growth and replication within erythrocytes was employed. This assay uses a DNA binding fluorescent dye (SYBR Green) to detect parasite DNA following cell lysis. Because mature erythrocytes lack DNA, only Plasmodium-derived DNA is detected.
NCGC Assay Protocol Summary: The SYBR Green viability assay was adapted from a method described previously (Plouffe et al., 2008). For screening 3 ul culture medium was dispensed into 1536 well black clear bottom plates (Aurora Biotechnologies) using a Multidrop Combi (Thermo Fisher Scientific Inc.), 23 nL compounds in DMSO were added by a pin tool (Kalypsys), and 5 ul of erythrocytes infected with P. falciparum (0.3% parasitemia, 2.5% hematocrit final concentration) were added. The plates were incubated at 37 C in a humidified incubator in 5% CO2 for 72 h, and 2 ul lysis buffer (20 mM Tris HCl, 10 mM EDTA, 0.16% saponin, 1.6% triton X, 10X SYBR Green I supplied as 10,000X […] by Invitrogen) was added to each well. The plates were mixed for 25 sec with gentle shaking and incubated overnight at room temperature in the dark. The following morning, fluorescence intensity at 485(14) nm excitation and 535(25) nm emission wavelengths was measured on an EnVision (Perkin Elmer) plate reader. Plate reads were normalized relative to the control inhibitor (0.29 uM artemisinin) and vehicle (DMSO) wells present on each plate and then corrected by an algorithm using vehicle-only control plates at the beginning and end of the compound plate stack.
Potency is the fitted concentration of half-maximal effect.

Structure (SMILES)	Potency
CC[C@@]1(c2ccccc2)NC(=O)N(C)C1=O	inactive
COc1cc(C(=O)N2CCOCC2)cc(OC)c1OC	inactive
Cc1ccc2nc(N)[nH]c(=O)c2c1Sc1ccncc1	inactive
[O-][n+]1cccc(CO)c1	inactive
Cc1cc2c(cc1S(N)(=O)=O)S(=O)(=O)CCC2	inactive
Oc1cccc(O)c1	inactive
CCN(CC)CCNC(=O)c1cc(Cl)c(N)cc1OC	inactive
Oc1cn2c(n1)Nc1ccc(Cl)c(Cl)c1C2	inactive
O=C1NS(=O)(=O)c2ccccc21	inactive
Cc1cc(CC(=O)O)n(C)c1C(=O)c1ccc(Cl)cc1	inactive
CC1(C)CO[C@@H](CC(=O)O)CN1	inactive
CC12CCC(CC1)C(C)(C)O2	inactive
CCC(=O)c1ccc(O)cc1	inactive
COc1ccccc1O	inactive
CC(=O)Oc1ccc(C2(c3ccc(OC(C)=O)cc3)C(=O)Nc3ccccc32)cc1	inactive
CC1(C)OC(=O)NC1=O	inactive
Nc1nc2c(ncn2CCC(CO)CO)c(=O)[nH]1	inactive
Cc1cccc(C)c1NC(=O)CN(CC(=O)O)CC(=O)O	inactive
COC(=O)C1=C(C)NC(C)=C(C(=O)OC)C1c1ccccc1[N+](=O)[O-]	inactive
O=C1c2c(O)cccc2Cc2cccc(O)c21	inactive

Structure (SMILES)	Potency
CCC(=O)Nc1ccc(O)cc1	inactive
O=C(CCCN1CCN(c2ccccn2)CC1)c1ccc(F)cc1	inactive
Cc1ccc(C(C)C)cc2c(C)ccc1-2	inactive
Cc1cccc(Nc2cc(Cl)nc(SCC(=O)O)n2)c1C	inactive
COc1ccc(Cl)cc1C(=O)NCCc1ccc(S(=O)(=O)NC(=O)NC2CCCCC2)cc1	inactive
CCCCOc1cc(C(=O)OCCN(CC)CC)ccc1N	inactive
O=C(O)CC(O)C(=O)O (stereo not given)	inactive
NC(CSCC(=O)O)C(=O)O (stereo not given)	inactive
OCC(O)CN1CCN(c2ccccc2)CC1 (stereo not given)	inactive
CC(C(O)c1ccc(O)cc1)N1CCC(Cc2ccccc2)CC1 (stereo not given)	12 µM (active)
CCOC(CN1CCN(CC(C)C(=O)c2ccccc2)CC1)c1ccccc1 (stereo not given)	inactive
Nc1ccc(S(=O)(=O)Nc2nccs2)cc1	inactive
CCCn1cnc2c1c(=O)n(CCCCC(C)=O)c(=O)n2C	inactive
NC(=O)NC(=O)Cc1ccccc1	inactive
C[C@]12C[C@H](O)[C@H]3[C@@H](CCC4=CC(=O)CC[C@@]43C)[C@@H]1CC[C@@H]2C(=O)CO	inactive
CCn1cc(C(=O)O)c(=O)c2cnc(N3CCNCC3)nc21	inactive
CC1=C(CC(=O)O)c2cc(F)ccc2/C1=C\c1ccc(S(C)=O)cc1 (stereo not given)	inactive
O=C(O)CN1C(=O)c2cccc3cccc(c23)C1=O	inactive
CC1=C(/C=C/C(C)=C/C=C/C(C)=C/C(=O)O)C(C)(C)CCC1	inactive
Nc1ccc(S(=O)(=O)Nc2ccc(Cl)nn2)cc1	inactive
